Shown are actives, neighbours in structure and some others; about 3.6% of the full set was active somewhere.
Mtb hypoxia inh = Mtb hypoxia fluorescent reporter inhibition | M. tuberculosis hypoxia-regulated fluorescent reporter, fluorescence | fluorescence inhibition, % (no concentration beside the values) | 300,000 tested, 0.1% active; in the data active means fluorescence inhibition mostly above about 23%, no sharp cut-off; inactive means mostly below about 17%
FBA Mtb inh = inhibitors of M. tuberculosis fructose-bisphosphate aldolase; 360,000 tested, 2.3% active; AID 588726; inhibition, % at 1 µM; P9WQA3; purified M. tuberculosis FBA, fluorescence read-out;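 further: 0% = vehicle and 100% = reference inhibitor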
Target sequence (P9WQA3 whole entry, looked up): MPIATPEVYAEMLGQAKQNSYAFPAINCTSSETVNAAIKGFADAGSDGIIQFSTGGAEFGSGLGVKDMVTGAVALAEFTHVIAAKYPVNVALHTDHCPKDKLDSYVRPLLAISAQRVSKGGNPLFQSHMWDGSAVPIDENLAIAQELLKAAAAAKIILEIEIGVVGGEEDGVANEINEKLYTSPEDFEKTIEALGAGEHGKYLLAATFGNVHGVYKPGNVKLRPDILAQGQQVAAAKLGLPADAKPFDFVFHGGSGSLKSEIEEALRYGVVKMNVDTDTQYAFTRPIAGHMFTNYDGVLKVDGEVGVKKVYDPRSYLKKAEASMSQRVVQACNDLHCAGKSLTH
Mtb betalactam = beta-lactam sensitization of Mtb H37Rv; inhibition, % at 25 µM; AID 434955; 330,000 tested, 0.27% active; M. tuberculosis H37Rv growth with meropenem, percent inhibition; call rule not given here;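 further: growth measured after seven days incubation then overnight dye step; 0% = bacteria only wells and 100% = bacteria with antibiotic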
GDH-TPI counter-1 = inhibits GDH-TPI coupling enzymes, artifact for Mtb FBA screen | GDH-TPI coupled enzyme counterscreen, NADH absorbance | inhibition, % at 4.8 µM | 360,000 tested, 1.2% active | AID 588335; in the data active means inhibition above about 30%;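 further: 0% = DMSO wells and 100% = wells lacking the enzyme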
DUSP3 inh = inhibitors of human VHR1 phosphatase (DUSP3) | inhibition, % at 13.3 µM | recombinant VHR phosphatase, pNPP absorbance | 290,000 tested, 0.52% active | P51452; in the data active means inhibition above about 50%
Target sequence (P51452 whole entry, looked up): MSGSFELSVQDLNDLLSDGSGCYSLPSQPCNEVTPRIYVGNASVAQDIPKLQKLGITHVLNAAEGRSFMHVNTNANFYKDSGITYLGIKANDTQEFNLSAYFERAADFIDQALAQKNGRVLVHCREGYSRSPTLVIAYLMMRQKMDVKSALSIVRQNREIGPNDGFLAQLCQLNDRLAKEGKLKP
Mtb FBA inh conf = confirmation of M. tuberculosis fructose-bisphosphate aldolase inhibitors | shares compounds with FBA Mtb inh | purified M. tuberculosis FBA, fluorescence read-out | inhibition, % at 1 µM | 5,600 tested, 78% active | AID 651616;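 further: 0% = vehicle wells and 100% = reference inhibitor wells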
GDH-TPI counter-2 = counter-screen for M. tuberculosis FBA inhibitors: GDH-TPI coupled enzyme inhibition. 5,600 tested, 81% active. shares compounds with FBA Mtb inh. inhibition, % at 1 µM. AID 652141. GDH-TPI coupled enzyme counterscreen, fluorescence; in the data active means inhibition above about 10%
* hit, by the source's call; ? = inconclusive; · = no result shown; + = active, no number. Unless noted, no stated cut-off is given here; in the data, active means inhibition above about 27%; inactive means the rest.

SMILES | Mtb hypoxia inh | FBA Mtb inh | Mtb betalactam | GDH-TPI counter-1 | DUSP3 inh | Mtb FBA inh conf | GDH-TPI counter-2
CCOC(=O)C1CCCN(C(=O)c2cc3cc4ccc(OC)cc4nc3o2)C1 (stereo not given) | 9 | 92* | 3 | 23 | 11 | 55* | 32*
O=[N+]([O-])c1ccc2c(c1)S(=O)c1ccccc1-2 (stereo not given) | 9 | 27* | -4 | 26 | -10 | 147* | 110*
Cc1ccc2c(c1)C(N1CCCC1=O)CC(c1ccco1)N2 (stereo not given) | · | 31* | -8 | 21 | 17 | 6 | -2
COCCCn1c(C(=O)N2CC(C)OC(C)C2)cc2c(=O)n3ccccc3nc21 (stereo not given) | 3 | + | -2 | 18 | 31 | · | ·
O=C(Nc1ccc(Cl)c(Cl)c1)Nc1ccccc1C(=O)O | 0 | 52* | -6 | -1 | 1 | 35* | 19*
NC(=O)c1cc2ccccc2oc1=NCc1ccccc1 | · | 3 | 1 | 7 | 39 | · | ·
O=C(NCCCN1CCCC1)c1ccc2c(c1)N(Cc1ccccc1)CCS2 | -5 | 96* | -7 | 2 | 9 | 153* | 147*
COc1ccc(C2C=CCN(C(=O)OCc3ccccc3)CC(=O)N2Cc2ccc(F)cc2)cc1 (stereo not given) | 21 | · | · | · | · | · | ·
Nc1cc(Cl)ccc1C(=O)OCC(=O)NC1CCCCCCC1 | 9 | 27* | -6 | 7 | · | 73* | 56*
O=C(C1=CC(c2coc3ccccc3c2=O)CC(OCc2ccc(CO)cc2)O1)N1CCOCC1 (stereo not given) | 0 | · | · | · | · | · | ·
O=C(CSc1cccc2cccnc12)N1CCCC1 | · | 33* | 32 | 5 | -5 | 140* | 108*
CCCOc1ccc(C(=O)NN=Cc2c[nH]c3ccc(Br)cc23)cc1 | 5 | · | · | · | · | · | ·
CC1=C(C#N)C(/C=N/OCc2ccc(Cl)cc2)CC(=O)N1 (stereo not given) | · | 35* | 2 | 6 | 8 | 22 | 17*
COc1cc2cc(CN(CCO)S(=O)(=O)c3ccccc3Cl)c(=O)[nH]c2cc1OC | 7 | 49* | -7 | 33* | 20 | 118* | 101*
Cc1cccc(NC(=O)CNC(=O)COC(=O)C2CC2C)c1C (stereo not given) | 8 | 30* | -8 | -2 | · | 2 | -2
N#Cc1c(-c2ccccc2)c(C#N)c2nc3ccccc3n2c1N | -10 | 83* | 0 | 13 | -2 | 91* | 67*
CC(C)(C)OC(=O)NCCCCC(NC(=O)c1nc[nH]c1C(=O)NC(CCCCNC(=O)OC(C)(C)C)C(=O)OC(C)(C)C)C(=O)OC(C)(C)C (stereo not given) | 2 | · | · | · | · | · | ·
COc1ccc(-c2noc(C3CCCN(C(=O)c4cccc(C)c4)C3)n2)cc1 (stereo not given) | 2 | 78* | 2 | -4 | 20 | 115* | 77*
COc1ccc(CNC(=O)C[C@H]2C[C@H](C(=O)N3CCCCC3)[C@@]3(C)c4[nH]c5cc(-c6ccco6)ccc5c4CCN3C2=O)cc1OC | -10 | 28* | · | 10 | · | 79* | 56*
Cc1ccc(-n2nc(C)c3c(C)c(CCC(=O)O)c(C)nc32)cc1C | -1 | 40* | 3 | 2 | 24 | 1 | 0
CCOc1c2ccc(C(=O)N[C@H](C)C3CCCCC3)cc2nn1CCOC | · | 106* | -9 | 17 | -5 | 78* | 68*
Fc1ccc(C2C3=C(Nc4ncnn42)c2ccccc2OC3c2ccncc2)cc1 (stereo not given) | · | 37* | -5 | 1 | 11 | 102* | 64*
Cc1ccc2nc3c(cc(C#N)c(=N)n3CC3CCCO3)c(=O)n2c1 (stereo not given) | · | · | · | · | 18 | · | ·
O=C(Nc1ccc2c(c1)OCO2)C1Cc2c(-c3ccc4c(c3)OCO4)ccnc2O1 (stereo not given) | · | 36* | · | -6 | · | 77* | 61*
COc1ccccc1C=NNC(=O)CN(C1=NS(=O)(=O)c2ccccc21)c1ccccc1 | -1 | · | · | · | · | · | ·
SMILES | Mtb hypoxia inh | FBA Mtb inh | Mtb betalactam | GDH-TPI counter-1 | DUSP3 inh | Mtb FBA inh conf | GDH-TPI counter-2
CSC1=NC(NCCCO)c2c(sc3c2CC(C)(C)OC3)N1 (stereo not given) | -2 | 28* | -11 | 12 | 15 | 107* | 92*
COc1ccc(C(C)=NNC(=O)c2ccc(NS(=O)(=O)c3cccs3)cc2)cc1 | 1 | · | · | · | · | · | ·
O=[N+]([O-])c1ccc(NN=Cc2c[nH]c3ccccc23)c(S(=O)(=O)Nc2ccc(Cl)cc2)c1 | 20 | · | · | · | · | · | ·
CC(=O)Nc1ccc(NC(=O)/C=C/c2ccc3c(c2)OCO3)cc1 | 11 | -2 | 2 | 18 | 19 | · | ·
CCCC(=O)Nc1ccc2c(c1)nc1n2CCN(CCOC)C1 | 0 | 33* | -4 | 5 | -53 | + | 179*
CCCCN(CCCNC(=O)c1c(C)cc(=O)oc1C)c1ccccc1 | 4 | -1 | -7 | 5 | 21 | · | ·
CCc1cc(=O)oc2c(C)c(OCC(=O)NC3CC(C)(C)NC(C)(C)C3)ccc12 | -12 | 37* | 3 | 18 | 6 | 139* | 124*
CCOC(=O)c1sc2nc(CC(=O)OC)nc(NCc3ccc(F)cc3)c2c1C | 9 | 32* | -1 | 17 | 27 | + | 148*
COc1ccc2c(c1)C1=NN(C(C)=CC(C)=O)C(c3cccc(F)c3)C1CC2 (stereo not given) | -9 | · | · | · | · | · | ·
O=C1CCCCC1Oc1ccc2ccc(=O)oc2c1 (stereo not given) | 9 | 58* | 2 | 9 | 27 | + | 174*
CCN(CC)C(=O)[C@H]1C[C@H](CC(=O)NCCCN(C)C)C(=O)N2CCc3c([nH]c4cc(-c5ccco5)ccc34)[C@]12C | 6 | 46* | · | -3 | · | + | +
COc1ccc(N2CCN(C(=O)c3ccc4[nH]c(C)c(C)c4c3)CC2)cc1 | 7 | 1 | 75 | -1 | -2 | · | ·
C=CCC(=O)N1CCCC(CCC(=O)NCc2ccccc2F)C1 (stereo not given) | 12 | 33* | 6 | -3 | 16 | 46* | 47*
COCCNC(=O)[C@@]1(Cc2ccccc2)C=CC(C)N1C(C)=O (stereo not given in full) | 21 | · | · | · | · | · | ·
O=c1c2ccccc2c(/C=N/n2cnnc2)c(O)n1-c1ccccc1F | -5 | 33* | 0 | 16 | 21 | 3 | 2
O=c1c(-c2ccccc2)coc2c(CN3CCCC3)c(O)ccc12 | 3 | 82* | -7 | 15 | -6 | 145* | 123*
CCCCN1CC(=O)N2C3c4ccccc4OCC3C(C(=O)OCC)[C@]2(C)C1=O (stereo not given in full) | 11 | · | · | · | · | · | ·
CCOC(=O)c1oc2ccc(OC)cc2c1NC(=O)CN1CCN(C)CC1 | 11 | 40* | -4 | 3 | 29 | 1 | -5
Cc1ccc(C(=O)N2CCN(c3ccccc3)CC2)cc1C | 20 | 0 | -4 | 4 | 37 | · | ·
O=C(COc1ccc([N+](=O)[O-])cc1)Nc1nc(-c2ccccn2)cs1 | 19 | 28* | 91 | 10 | · | + | +
O=S1(=O)N=C(NN=Cc2cccs2)c2ccccc21 | -1 | · | · | · | · | · | ·
COc1cc(C=Nn2nnnc2N)ccc1O | 8 | · | · | · | · | · | ·
Cc1cc(OC(C)C(=O)N[C@H](C(=O)O)c2ccccc2)c2c3c(c(=O)oc2c1)CCC3 (stereo not given in full) | · | 108* | -8 | 3 | 33 | 144* | 105*
COc1ccc(C2=NN(c3ccccc3)C(c3cn(CCC(=O)O)nc3-c3ccccc3)C2)cc1 (stereo not given) | 7 | 108* | -8 | 9 | 5 | 23 | 19*
